# Results reported in PubChem BioAssay (NCI).
# About 79,000 compounds went through this panel and 15% of them were active in at least one assay; those are over-represented in the sample as a whole. Unmarked numbers belong to inactive results. Activity calls are given as the source filed them. Cut-off read from the data, not from the text of the source: active = growth inhibition above about 70%; inactive = the rest.
# Legend:
# [1] = NCI Yeast Anticancer Drug Screen. Data for the rad52 strain (AID 147);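 note: 0% = growth of vehicle-treated control cultures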; details: S. cerevisiae rad52 mutant growth inhibition, active compounds read high
# Outline: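 The repair-mutant yeast strain was incubated with compounds, then growth was read and inhibition derived relative to vehicle.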
# [2] = NCI Yeast Anticancer Drug Screen. Data for the wt1 strain (AID 149);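 note: 0% = growth of vehicle-treated wt1 cultures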; details: S. cerevisiae wt1 strain (SPY 50644) growth inhibition, active compounds read high
# Outline: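 The wt1 strain was treated with compounds, and growth was compared with vehicle-treated cultures to give inhibition.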
# [3] = NCI Yeast Anticancer Drug Screen. Data for the rad50EPP+ strain (AID 151);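 note: 0% = growth of vehicle-treated control cultures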; details: S. cerevisiae rad50 mutant strain, active compounds read high
# Outline: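 Vehicle-normalised growth inhibition; rad50EPP+ yeast strain, altered in DNA damage repair, compound-treated.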
# [4] = NCI Yeast Anticancer Drug Screen. Data for the mgt1 strain (AID 153); details: S. cerevisiae mgt1 mutant growth inhibition, active compounds read high
# Outline: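 Vehicle-normalized growth inhibition is determined in mgt1 yeast, a strain selected for a defined alteration in DNA repair or cell cycle control.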
# [5] = NCI Yeast Anticancer Drug Screen. Data for the rad50 strain (AID 155);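 note: 0% = growth of vehicle-only cultures of the same strain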; details: S. cerevisiae rad50 strain growth inhibition, active compounds read high
# Outline: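 Cells are treated with compound, grown, and their growth is then scored against vehicle-only cultures of the same repair-deficient yeast strain.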
# [6] = NCI Yeast Anticancer Drug Screen. Data for the mec2-1 strain (AID 157); details: S. cerevisiae mec2-1 strain, active compounds read high
# Outline: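 Mutant yeast (mec2-1) grown with compound; growth inhibition relative to vehicle control reported.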
# [7] = NCI Yeast Anticancer Drug Screen. Data for the rad14 strain (AID 159);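 note: 0% = growth of vehicle-treated control cultures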; details: S. cerevisiae rad14 strain growth inhibition, active compounds read high
# Outline: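 Readout: yeast growth inhibition, referenced to vehicle-only cultures. Strain bears a defined alteration in DNA damage repair.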
# [8] = NCI Yeast Anticancer Drug Screen. Data for the sgs1 mgt1 strain (AID 161);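 note: 0% = growth of cultures given vehicle only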; details: S. cerevisiae sgs1 mgt1 strain, active compounds read high
# Outline: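 Percent growth inhibition was derived by comparing compound-exposed mutant yeast with vehicle-exposed cultures. The strain carries alterations in DNA damage repair.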
# [9] = NCI Yeast Anticancer Drug Screen. Data for the CLN2oe strain (AID 163);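 note: 0% = growth of vehicle-only control cultures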; details: S. cerevisiae CLN2oe strain, active compounds read high
# Outline: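 Compounds are applied to yeast harbouring a defined cell-cycle control change; reduced growth compared with vehicle-treated controls gives the value.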
# [10] = NCI Yeast Anticancer Drug Screen. Data for the cln2 rad14 strain (AID 165);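 note: 0% = growth equal to vehicle treated cultures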; details: S. cerevisiae cln2 rad14 strain, active compounds read high
# Outline: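 Readout is yeast growth inhibition versus vehicle-treated controls, using a strain with cln2 and rad14 alterations exposed to compound.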
# [11] = NCI Yeast Anticancer Drug Screen. Data for the bub3 strain (AID 167); details: S. cerevisiae bub3 mutant strain, active compounds read high
# Outline: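 Part of a panel of yeast mutants defective in DNA damage repair or cell cycle regulation. Each strain is grown with compound, and inhibition is calculated relative to solvent-treated cultures.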
# [12] = NCI Yeast Anticancer Drug Screen. Data for the wt2 strain (AID 169);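 note: 0% = growth of vehicle-treated yeast cultures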; details: S. cerevisiae wt2 strain growth inhibition, active compounds read high
# Outline: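 Against vehicle-treated controls, the growth of yeast exposed to each compound was compared, and the inhibition was recorded.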
# [13] = NCI Yeast Anticancer Drug Screen. Data for the mlh1 strain (AID 171);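 note: 0% = growth of vehicle-treated control cultures of the same strain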; details: S. cerevisiae mlh1 strain growth inhibition, active compounds read high
# Outline: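 Measured: yeast growth. Reference: vehicle-treated controls. Organism: strain with a defined alteration affecting DNA damage repair or cell cycle control, treated with compound.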
# [14] = NCI Yeast Anticancer Drug Screen. Data for the sgs1 strain (AID 173);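 note: 0% = growth of vehicle-only control cultures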; details: S. cerevisiae sgs1 mutant, active compounds read high
# Outline: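 Each compound was added to cultures of the altered yeast strain. Growth was recorded, and inhibition was derived by comparison with vehicle controls.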
# [15] = NCI Yeast Anticancer Drug Screen. Data for the mlh1 rad18 strain (AID 175); details: S. cerevisiae mlh1 rad18 strain growth inhibition, active compounds read high
# Outline: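 Genetically defined yeast (DNA repair-deficient) exposed to compounds; growth inhibition determined relative to vehicle.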
# [16] = NCI Yeast Anticancer Drug Screen. Data for the rad18 strain (AID 177); details: S. cerevisiae rad18 mutant growth inhibition, active compounds read high
# Outline: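 Vehicle-treated cultures served as the baseline for scoring compound-induced growth inhibition in DNA-repair-mutant yeast.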
# [17] = at 5.0 µM (retest, dose inferred, filed as 0.5)
# [18] = at 50.0 µM (retest, dose inferred, filed as 5.0)
compound,measurement,setting,value
CC(/C=C/c1ccc2c(c1)OCO2)[N+](=O)[O-] (stereo unspecified),growth inhibition,[1]; at 1.2 µM,40%
same,growth inhibition,[1]; at 3.7 µM,93% (active)
same,growth inhibition,[1]; at 11.0 µM,99% (active)
same,growth inhibition,[1]; at 33.0 µM,99% (active)
same,growth inhibition,[1]; at 100.0 µM,99% (active)
same,growth inhibition,[2]; at 1.2 µM,8%
same,growth inhibition,[2]; at 3.7 µM,71% (active)
same,growth inhibition,[2]; at 11.0 µM,99% (active)
same,growth inhibition,[2]; at 33.0 µM,100% (active)
same,growth inhibition,[2]; at 100.0 µM,99% (active)
same,growth inhibition,[3]; at 1.2 µM,73% (active)
same,growth inhibition,[3]; at 3.7 µM,94% (active)
same,growth inhibition,[3]; at 11.0 µM,99% (active)
same,growth inhibition,[3]; at 33.0 µM,99% (active)
same,growth inhibition,[3]; at 100.0 µM,99% (active)
same,growth inhibition,[4]; at 1.2 µM,1%
same,growth inhibition,[4]; at 3.7 µM,16%
same,growth inhibition,[4]; at 11.0 µM,99% (active)
same,growth inhibition,[4]; at 33.0 µM,99% (active)
same,growth inhibition,[4]; at 100.0 µM,99% (active)
same,growth inhibition,[5]; at 1.2 µM,33%
same,growth inhibition,[5]; at 3.7 µM,86% (active)
same,growth inhibition,[5]; [17],86% (active)
same,growth inhibition,[5]; at 11.0 µM,99% (active)
same,growth inhibition,[5]; at 33.0 µM,99% (active)
same,growth inhibition,[5]; [18],97% (active)
same,growth inhibition,[5]; at 50.0 µM,99.6% (active)
same,growth inhibition,[5]; at 100.0 µM,99% (active)
same,growth inhibition,[6]; at 1.2 µM,4%
same,growth inhibition,[6]; at 3.7 µM,30%
same,growth inhibition,[6]; [17],2%
same,growth inhibition,[6]; at 11.0 µM,100% (active)
same,growth inhibition,[6]; at 33.0 µM,99% (active)
same,growth inhibition,[6]; [18],99% (active)
same,growth inhibition,[6]; at 50.0 µM,99.7% (active)
same,growth inhibition,[6]; at 100.0 µM,99% (active)
same,growth inhibition,[7]; at 1.2 µM,18%
same,growth inhibition,[7]; at 3.7 µM,61%
same,growth inhibition,[7]; at 11.0 µM,100% (active)
same,growth inhibition,[7]; at 33.0 µM,99% (active)
same,growth inhibition,[7]; at 100.0 µM,100% (active)
same,growth inhibition,[8]; [17],62%
same,growth inhibition,[8]; [18],98% (active)
same,growth inhibition,[8]; at 50.0 µM,99.5% (active)
same,growth inhibition,[9]; at 1.2 µM,-1%
same,growth inhibition,[9]; at 3.7 µM,37%
same,growth inhibition,[9]; at 11.0 µM,99% (active)
same,growth inhibition,[9]; at 33.0 µM,99% (active)
same,growth inhibition,[9]; at 100.0 µM,99% (active)
same,growth inhibition,[10]; [17],-13%
same,growth inhibition,[10]; [18],98% (active)
same,growth inhibition,[10]; at 50.0 µM,99.2% (active)
same,growth inhibition,[11]; at 1.2 µM,23%
same,growth inhibition,[11]; at 3.7 µM,69%
same,growth inhibition,[11]; [17],46%
same,growth inhibition,[11]; at 11.0 µM,99% (active)
same,growth inhibition,[11]; at 33.0 µM,99% (active)
same,growth inhibition,[11]; [18],98% (active)
same,growth inhibition,[11]; at 50.0 µM,99% (active)
same,growth inhibition,[11]; at 100.0 µM,98% (active)
same,growth inhibition,[12]; at 1.2 µM,10%
same,growth inhibition,[12]; at 3.7 µM,97% (active)
same,growth inhibition,[12]; at 11.0 µM,100% (active)
same,growth inhibition,[12]; at 33.0 µM,100% (active)
same,growth inhibition,[12]; at 100.0 µM,100% (active)
same,growth inhibition,[13]; at 1.2 µM,-2%
same,growth inhibition,[13]; at 3.7 µM,64%
same,growth inhibition,[13]; at 11.0 µM,99% (active)
same,growth inhibition,[13]; at 33.0 µM,99% (active)
same,growth inhibition,[13]; at 100.0 µM,99% (active)
same,growth inhibition,[14]; at 1.2 µM,30%
same,growth inhibition,[14]; at 3.7 µM,82% (active)
same,growth inhibition,[14]; at 11.0 µM,99% (active)
same,growth inhibition,[14]; at 33.0 µM,99% (active)
same,growth inhibition,[14]; at 100.0 µM,99% (active)
same,growth inhibition,[15]; [17],66%
same,growth inhibition,[15]; [18],98% (active)
same,growth inhibition,[15]; at 50.0 µM,99.4% (active)
same,growth inhibition,[16]; at 1.2 µM,10%
same,growth inhibition,[16]; at 3.7 µM,58%
same,growth inhibition,[16]; at 11.0 µM,99% (active)
same,growth inhibition,[16]; at 33.0 µM,99% (active)
same,growth inhibition,[16]; at 100.0 µM,99% (active)
COc1ccc2c(c1)C(=O)c1ccccc1C2,growth inhibition,[1]; at 1.2 µM,3%
same,growth inhibition,[1]; at 3.7 µM,9%
same,growth inhibition,[1]; at 11.0 µM,20%
same,growth inhibition,[1]; at 33.0 µM,35%
same,growth inhibition,[1]; at 100.0 µM,34%
same,growth inhibition,[2]; at 1.2 µM,2%
same,growth inhibition,[2]; at 3.7 µM,1%
same,growth inhibition,[2]; at 11.0 µM,5%
same,growth inhibition,[2]; at 33.0 µM,6%
same,growth inhibition,[2]; at 100.0 µM,4%
same,growth inhibition,[3]; at 1.2 µM,3%
same,growth inhibition,[3]; at 3.7 µM,10%
same,growth inhibition,[3]; at 11.0 µM,24%
same,growth inhibition,[3]; at 33.0 µM,42%
same,growth inhibition,[3]; at 100.0 µM,46%
same,growth inhibition,[4]; at 1.2 µM,-4%
same,growth inhibition,[4]; at 3.7 µM,2%
same,growth inhibition,[4]; at 11.0 µM,5%
same,growth inhibition,[4]; at 33.0 µM,7%
same,growth inhibition,[4]; at 100.0 µM,10%
same,growth inhibition,[5]; at 1.2 µM,3%
same,growth inhibition,[5]; at 3.7 µM,18%
same,growth inhibition,[5]; [17],-23%
same,growth inhibition,[5]; at 11.0 µM,31%
same,growth inhibition,[5]; at 33.0 µM,48%
same,growth inhibition,[5]; [18],30%
same,growth inhibition,[5]; at 50.0 µM,7%
same,growth inhibition,[5]; at 100.0 µM,35%
same,growth inhibition,[6]; at 1.2 µM,-1%
same,growth inhibition,[6]; at 3.7 µM,5%
same,growth inhibition,[6]; [17],-4%
same,growth inhibition,[6]; at 11.0 µM,-1%
same,growth inhibition,[6]; at 33.0 µM,6%
same,growth inhibition,[6]; [18],23%
same,growth inhibition,[6]; at 50.0 µM,24.4%
same,growth inhibition,[6]; at 100.0 µM,6%
same,growth inhibition,[7]; at 1.2 µM,1%
same,growth inhibition,[7]; at 3.7 µM,6%
same,growth inhibition,[7]; at 11.0 µM,8%
same,growth inhibition,[7]; at 33.0 µM,6%
same,growth inhibition,[7]; at 100.0 µM,7%
same,growth inhibition,[8]; [17],19%
same,growth inhibition,[8]; [18],0%
same,growth inhibition,[8]; at 50.0 µM,-5.05%
same,growth inhibition,[9]; at 1.2 µM,-3%
same,growth inhibition,[9]; at 3.7 µM,-1%
same,growth inhibition,[9]; at 11.0 µM,0%
same,growth inhibition,[9]; at 33.0 µM,9%
same,growth inhibition,[9]; at 100.0 µM,4%
same,growth inhibition,[10]; [17],-18%
same,growth inhibition,[10]; [18],4%
same,growth inhibition,[10]; at 50.0 µM,-19.8%
same,growth inhibition,[11]; at 1.2 µM,42%
same,growth inhibition,[11]; at 3.7 µM,67%
same,growth inhibition,[11]; [17],65%
same,growth inhibition,[11]; at 11.0 µM,74% (active)
same,growth inhibition,[11]; at 33.0 µM,82% (active)
same,growth inhibition,[11]; [18],85% (active)
same,growth inhibition,[11]; at 50.0 µM,75% (active)
same,growth inhibition,[11]; at 100.0 µM,80% (active)
same,growth inhibition,[12]; at 1.2 µM,-1%
same,growth inhibition,[12]; at 3.7 µM,3%
same,growth inhibition,[12]; at 11.0 µM,6%
same,growth inhibition,[12]; at 33.0 µM,7%
same,growth inhibition,[12]; at 100.0 µM,7%
same,growth inhibition,[13]; at 1.2 µM,1%
same,growth inhibition,[13]; at 3.7 µM,-1%
same,growth inhibition,[13]; at 11.0 µM,4%
same,growth inhibition,[13]; at 33.0 µM,11%
same,growth inhibition,[13]; at 100.0 µM,28%
same,growth inhibition,[14]; at 1.2 µM,-3%
same,growth inhibition,[14]; at 3.7 µM,-4%
same,growth inhibition,[14]; at 11.0 µM,0%
same,growth inhibition,[14]; at 33.0 µM,0%
same,growth inhibition,[14]; at 100.0 µM,1%
same,growth inhibition,[15]; [17],2%
same,growth inhibition,[15]; [18],31%
same,growth inhibition,[15]; at 50.0 µM,15.6%
same,growth inhibition,[16]; at 1.2 µM,-2%
same,growth inhibition,[16]; at 3.7 µM,-1%
same,growth inhibition,[16]; at 11.0 µM,6%
same,growth inhibition,[16]; at 33.0 µM,7%
same,growth inhibition,[16]; at 100.0 µM,-6%
